This is part of a sample that, as a whole, favours compounds with a hit. Of some 83,000 tested, about 20% had one in any assay.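 Activity criterion: percent growth below 10, measured after cells in 96-well plates were exposed to a single compound concentration for 48 hours.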 Values without a mark were called inactive. Activity calls are given as the source filed them.

The subject of the test is A549/ATCC NSCLC. As to the kind of experiment: NCI-60 one-dose screen, 48 h (100 = growth as untreated, 0 = no growth, -100 = all killed). To be noted: 10 µM unless noted.
With `Clc1nnc2c3ccccc3ccn12`, the growth was 102%.

Take `COc1ccc(-c2nn(C(=O)NCCN(C)C)cc2-c2ccncc2)cc1Cl`: the growth was 32.6%.

For the compound `CCN1C(=O)N(CC)C2C1NN=c1s/c(=C\c3ccco3)c(=O)n12` (centres undefined), the growth is 25%.

In the case of `CC(C)N(C(=S)SSC(=S)N(C(C)C)C(C)C)C(C)C`, the growth is 95.9%.

As to `CC(C)=CC[C@@H]1CC2(CC=C(C)C)C(=O)C(OC3(C(=O)c4ccccc4)C(=O)C4(CC=C(C)C)C[C@@H](CC=C(C)C)C(C)(C)C(CC=C(C)C)(C4=O)C3=O)(C(=O)c3ccccc3)C(=O)C(CC=C(C)C)(C2=O)C1(C)C` (some centres undefined), the growth was 6% (active).

As for `CCCCCCCCCCCCCCCC1=NCCN1`, the growth is -15.4% (active).

Take `COc1cc([N+](=O)[O-])cc(OC)c1OC`: the growth is 110%.

Take `NNC(=O)CSc1nc2scc(-c3ccccc3)c2c(=O)n1-c1ccccc1`: the growth is 115%.

As to `C=CCN(CC#N)CC=C`, the growth is 101%.

For `CCOC(=O)Cn1c(-c2nonc2NC(=O)c2ccccc2F)nc2ccccc21`, the growth is 24%.

Turning to `CCCCCCCOc1cccc(/C=C2\N=C3SCCCN3C2=O)c1`, the growth was 91.8%.

`Cc1c2c(cc3c1[nH]c1ccccc13)C=NCC2`: the growth was 91.5%.

As for `COc1cc(OC)c(Cl)cc1N`, the growth was 105%.

Regarding `CS(=O)(=O)c1ccc(C(=O)Nc2ccc(Cl)c(-c3ccccn3)c2)c(Cl)c1`, the growth is 26%.

In the case of `Cc1cc([N+](=O)[O-])c(C)cc1N`, the growth is 104%.

As to `COc1cnc2c(c1)C(=O)c1c-2n(CCCN2CCNCC2)c(=O)c2cc(Cl)ccc12`, the growth is -30.9% (active).

Turning to `COc1cc(/C=C2\CN(C(=O)OC(C)(C)C)C/C(=C\c3ccc(O)c(OC)c3)C2=O)ccc1O`, the growth is 73.2%.

On to `CCN1C(=O)C(C)C=C(C)C=C1C` (centres undefined), for which the growth was 105%.

On to `COCc1nc(NS(=O)(=O)c2ccc(N)cc2)nc(C)c1Br`, for which the growth was 94%.

With `O=c1c2cc(Br)cc(Br)c2nc(-c2ccc(Cl)cc2)n1/N=C\c1ccccc1F`, the growth is 57.1%.

Turning to `CCCCCCCCCCCCCC1=NC(C)(C)CN1C(C)C`, the growth was -50.2% (active).

`CCC(=O)OCc1ccc(OC)cc1`: the growth is 107%.

For the compound `Fc1ccc(-c2cnc3nonc3n2)c(F)c1`, the growth is 109%.

With `O=S(=O)(Nc1ccc2ccccc2c1)N1CCCCC1`, the growth is 68.9%.

`CCn1c(Cc2ccccc2Nc2c(Cl)cccc2Cl)nnc1SCC(=O)Nc1cccc(OC)c1`: the growth is 66.1%.

For `CCN(CC)CC(=O)Nc1c(C)ccc(N)c1C`, the growth is 100%.

In the case of `C=C1C[C@@]2(C)C(CC[C@]3(C)C2CC=C2C4CC(C)(C)C[C@@H](OC(=O)/C(C)=C\C)[C@]4(C(=O)O)CC[C@]23C)C(C)(C)C1=O` (some centres undefined), the growth was -2.25% (active).

Consider `C=C1C(=O)O[C@H]2[C@H]1CC/C(COC(=O)NCc1cccc(OC)c1)=C\CC[C@@]1(C)O[C@@H]21`, for which the growth was 50.7%.

Regarding `CCCCOc1nc2ccccc2cc1/C=C/c1cc(/C=C/c2cc3ccccc3nc2OCCCC)n(-c2ccccc2)n1`, the growth was 102%.

On to `CCCCc1nc(Cl)c(C2CC(c3ccc(S(N)(=O)=O)cc3)=NN2c2cc(Cl)cc(Cl)c2)[nH]1` (centres undefined), for which the growth is 36.5%.

`O=C(N/N=C\c1cc(Br)ccc1O)c1ccncc1`: the growth was 55.6%.

Regarding `CC(C)C/C=C/C=C/C(=O)N[C@@H](CC(N)=O)C(=O)N[C@@H]1C(=O)N[C@H](c2ccc(O)cc2)C(=O)N[C@H](CCCN)C(=O)N[C@H]([C@@H](C)O)C(=O)N[C@H](c2ccc(O)cc2)C(=O)N[C@H](c2ccc(O)cc2)C(=O)N[C@H]([C@H](C)O)C(=O)N[C@H](Cc2ccccc2)C(=O)N[C@H](CCCN)C(=O)N[C@H](c2ccc(O[C@H]3O[C@@H](CO)[C@@H](O)[C@@H](O)[C@H]3O[C@@H]3O[C@H](CO)[C@H](O)[C@H](O)[C@@H]3O)cc2)C(=O)N[C@H]([C@H](C)O)C(=O)N[C@H](c2ccc(O)cc2)C(=O)NCC(=O)N[C@H](CC(C)C)C(=O)N[C@H](C)C(=O)N[C@H](c2ccc(O)c(Cl)c2)C(=O)O[C@@H]1C(N)=O`, the growth was 91.8%.

Consider `CN(C)c1ccc(/C=C\c2cccc[n+]2C)cc1`, for which the growth is 20.8%.

`COC(=O)CSc1ccc(Cl)cc1`: the growth was 98%.

Regarding `S=C(S)Oc1cccc2cccnc12`, the growth is 98.5%.

Consider `O=C1NN(C(=O)c2ccccc2)C(c2ccc(Cl)c(Cl)c2)=C/C1=C\c1ccccc1[N+](=O)[O-]`, for which the growth is 14.4% [6.75 µM].

Turning to `CCOC(=O)Nc1ccc2nc(Sc3ccc(Cl)cc3)sc2c1`, the growth was 42.5%.

With `COc1cc(C2CC(c3cccc(Nc4ccnc5cc(Cl)ccc45)c3)=NN2C=O)cc(OC)c1OC` (centres undefined), the growth is 18.4%.

As for `c1cn2cc(-c3ccc4ncn(C5CCCCC5)c4c3)nc(-c3ccc4c(c3)ncn4C3CCCCC3)c2n1`, the growth is -44.9% (active).

Source of the values: PubChem BioAssay (NCI).
